According to paper PMC4336329 (PLoS ONE, 2015):
The whole screen tested about 310,000 compounds, of which about 14,000 (4.5%) showed an effect of 50% or more. Effects have a minus sign here. This excerpt belongs to a sample that is enriched for strong results.

target: human ether-à-go-go-related gene (hERG) potassium channel (human, UniProt Q12809); test: primary screen, population patch clamp on CHO cells stably expressing hERG; higher = less effect of the substance
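Note: peak tail current of the secondary pulse compared with the same well before compound.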

human ether-à-go-go-related gene (hERG) potassium channel, sequence (Q12809 whole entry, looked up): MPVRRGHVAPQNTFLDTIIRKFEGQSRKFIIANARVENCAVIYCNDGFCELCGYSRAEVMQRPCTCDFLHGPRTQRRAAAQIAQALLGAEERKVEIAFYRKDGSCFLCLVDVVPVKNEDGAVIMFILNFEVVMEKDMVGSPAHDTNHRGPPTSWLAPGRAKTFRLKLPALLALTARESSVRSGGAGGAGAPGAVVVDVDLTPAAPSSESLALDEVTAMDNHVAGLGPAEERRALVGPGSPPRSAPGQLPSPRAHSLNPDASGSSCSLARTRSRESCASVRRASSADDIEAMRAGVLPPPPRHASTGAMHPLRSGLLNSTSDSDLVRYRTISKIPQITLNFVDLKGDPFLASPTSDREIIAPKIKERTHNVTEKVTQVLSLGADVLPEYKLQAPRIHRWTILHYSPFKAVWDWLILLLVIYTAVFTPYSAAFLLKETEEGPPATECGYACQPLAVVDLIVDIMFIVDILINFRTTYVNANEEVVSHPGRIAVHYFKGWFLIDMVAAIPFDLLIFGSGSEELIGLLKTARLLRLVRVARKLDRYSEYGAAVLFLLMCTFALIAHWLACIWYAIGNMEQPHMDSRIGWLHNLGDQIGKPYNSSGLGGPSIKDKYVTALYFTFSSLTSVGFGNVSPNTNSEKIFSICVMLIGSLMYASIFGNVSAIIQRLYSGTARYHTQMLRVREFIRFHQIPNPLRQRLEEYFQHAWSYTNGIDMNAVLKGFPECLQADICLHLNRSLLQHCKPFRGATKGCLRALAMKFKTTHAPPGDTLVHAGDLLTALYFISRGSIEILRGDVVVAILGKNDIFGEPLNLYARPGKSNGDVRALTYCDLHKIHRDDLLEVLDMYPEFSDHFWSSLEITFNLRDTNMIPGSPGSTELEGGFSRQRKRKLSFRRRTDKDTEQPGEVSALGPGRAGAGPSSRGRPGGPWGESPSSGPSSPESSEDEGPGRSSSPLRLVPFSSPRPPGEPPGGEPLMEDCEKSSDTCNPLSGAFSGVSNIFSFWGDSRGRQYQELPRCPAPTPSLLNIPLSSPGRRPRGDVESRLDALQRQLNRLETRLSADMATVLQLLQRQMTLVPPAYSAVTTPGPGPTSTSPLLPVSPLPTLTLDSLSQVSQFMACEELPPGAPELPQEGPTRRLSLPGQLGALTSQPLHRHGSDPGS

Compound	hERG current change (%, negative = inhibition) at 10uM [%]
COc1ccccc1CCC(=O)N(C)C1CCCN(Cc2ccccc2F)C1 (stereo not shown)	-28
Cc1ccc(C[n+]2c(-c3ccc(C)cc3)cc(-c3ccc(C)cc3)cc2-c2ccc(C)cc2)cc1.[O-][Cl+3]([O-])([O-])[O-]	-75.6
O=C(NC1CCCC1)C(c1cc2c(cc1[N+](=O)[O-])OCO2)N1CCCC1 (stereo not shown)	20.6
Cc1c(C(=O)NCc2ccccn2)sc2nc(-c3ccccc3)cn12	-18.6
O=C(NCCc1ccccc1Cl)C1CCC(=O)N(CCCc2ccccc2)C1 (stereo not shown)	-34.1
NC(N)=NS(=O)(=O)c1ccc(N/C=C/C(=O)c2ccc(Cl)c(Cl)c2)cc1	17.3
CCOC(=O)c1nc2nc(C)c(Cl)c(=O)n2[nH]1	0.341
COc1ccc(N(CC(=O)NCc2ccc3c(c2)OCO3)S(C)(=O)=O)cc1OC	1.12
O=c1[nH]c2ccccc2nc1C(Cl)c1ccccc1 (stereo not shown)	2.52
Cc1ccc(N2C(=O)C3C(C2=O)C(C(=O)c2ccc(Cl)cc2)N2CCCC32)cc1 (stereo not shown)	2.31
COc1ccc(CCNC(=O)C(=O)NCc2ccc(C)cc2)cc1OC	-1.57
CCCn1cc(CN2CCCC(C(=O)c3cccc(OC(C)C)c3)C2)c(C)n1 (stereo not shown)	-35.5
O=C(Nc1cccc(Cl)c1)c1cc([N+](=O)[O-])ccc1N1CCN(CCO)CC1	-53
O=C(NCc1ccco1)C1CC(c2ccc(Cl)c(Cl)c2)=NO1 (stereo not shown)	8.51
CC1CN(C(=O)c2ccc(-c3cccc(C(F)(F)F)c3)o2)CC(C)O1 (stereo not shown)	-43.7
CCOC(=O)c1cc([N+](=O)[O-])sc1N	2.1
CCOC(=O)c1c(C)[nH]c(C(=O)N2CCc3cc(OC)c(OC)cc3C2)c1C	-12.3
CCOc1ccc(C(=O)Nc2ccccc2N2CCOCC2)cc1	-5.52
Cc1ncc(CN2CCC(CO)(Cc3ccccc3)CC2)s1	-7
Cc1ccc2[nH]c3c(=O)n(CC(=O)N4CCN(C)CC4)ncc3c2c1	-1.46
COC(=O)c1ccc(NC(=O)CN2CCN(c3ccc(Cl)cc3)CC2)cc1	11.9

Compound	hERG current change (%, negative = inhibition) at 10uM [%]
Cc1ccc(NC(=O)Cn2c(=O)cnc3ccccc32)cc1S(=O)(=O)N1CCCCC1	-50.8
COc1ccc(OCC(=O)N2CCN(C(=O)COc3ccc(Br)cc3)CC2)cc1	-71.9
CC1CCN(C(=O)c2ccc3c(c2)NC(=O)/C(=C/c2ccccc2)S3)CC1	11
COc1cccc(NC(=O)N2CCC(C(N)=O)(N3CCCCC3)CC2)c1	6.17
O=C(CN1CCN(c2ccc(F)cc2)CC1)Nc1ccccc1	6.74
Cc1ccc(Cn2c(=N)n(CC(O)c3ccco3)c3ccccc32)cc1.Cl (stereo not shown)	-64.5
CCOc1ccc(CNC(=O)c2ccc(Sc3ccc(C)cc3)c(NC(C)=O)c2)cc1	-4.85
O=C(CCCNC(=O)c1ccc(Cl)cc1)Nc1ccc(F)c(S(=O)(=O)N2CCOCC2)c1	-33.6
Cc1cc(C)n(-c2nc(C)nc3c2cnn3-c2ccccc2)n1	13
COc1ccc(/C=C2\SC(=O)N(CCC(=O)NCCCn3ccnc3)C2=O)cc1	-43.2
COc1ccc(Nc2nc(NCCCN3CCOCC3)nc(N)c2[N+](=O)[O-])cc1	-22
COC(=O)c1nnn(-c2ccccc2)c1N	-7.91
O=C(N/N=C/c1cn[nH]c1-c1ccc(Cl)cc1)c1ccc([N+](=O)[O-])cc1	-51.5
c1ccc2c(c1)CCCN2Cc1nnnn1CC1CCCO1 (stereo not shown)	7.06
O=S(=O)(c1cccc(Br)c1)N1CCN(c2ccnc3cc(Cl)ccc23)CC1	8.43
CCOC(=O)N1CCN(C(=O)/C=C/c2ccc(C(C)(C)C)cc2)CC1	-26.1
CNC(C)C(=O)NC(C(=O)N1CCCC1C(=O)NNc1ccccc1)C(C)C.O=CO (stereo not shown)	5.01
COc1ccc(-n2ncc3c2CC(C)(C)CC3NC(=O)c2oc(C)cc2C)cc1 (stereo not shown)	15.2
Cc1cc(C(=O)NNC(=O)c2cccs2)c(C)o1	7.06
O=C1OCC(CO)(CO)N=C1NNc1ccc(Cl)c(Cl)c1	8.16
CCOC(=O)CC1COCCN1C(=O)c1cc(COc2ccc(F)c(F)c2)on1 (stereo not shown)	-61.5

Compound	hERG current change (%, negative = inhibition) at 10uM [%]
O=C(OCC(=O)N1CCc2ccccc2C1)c1ccc(N2CCOCC2)c([N+](=O)[O-])c1	-51
CCOc1ccc(OCCC(=O)N(CC)CC(=O)Nc2c(F)cccc2F)cc1	-60.2
Cc1csc2ncnc(N3CCN(C(=S)Nc4ccc(C(F)(F)F)cc4)CC3)c12	-16.7
CN(C)CCCN(C(=O)C1COc2ccccc2O1)c1nc2cc3c(cc2s1)OCO3.Cl (stereo not shown)	-64.4
C[C@@H]1CC[C@H]2[C@@H](C)C(=O)O[C@@H]3O[C@@]4(C)CC[C@@H]1[C@]32OO4	0.204
Cc1ccc(S(=O)(=O)N2CCN(S(=O)(=O)c3ccc4c(c3)OCCO4)CC2)cc1	8.43
Cc1nnc(SCC2=C(C(=O)[O-])N3C(=O)C(NC(=O)Cc4ccccc4)C3SC2)s1.[Na+] (stereo not shown)	9.74
S=c1[nH]nc(Cc2cccs2)n1-c1cccc2ccccc12	-10.4
Cc1ccc(-n2nc3c(=O)n(CCCC(=O)NCc4cccc(F)c4)nc(C)c3c2C)cc1	-21.7
N#Cc1ccc(OCc2nnc(SCC(=O)c3ccccc3)n2-c2ccccc2)cc1	-40.8
CCCCCCCCn1c(=O)c(C(=O)OCC)c(O)c2ccccc21	14.5
CC(C)(C)c1nc2scc(-c3ccc(Br)cc3)c2c(=O)o1	7.26
COc1ccccc1CNC(=O)COC(=O)c1ccc(C)s1	3.82
CCOc1ccccc1N=Cc1c(O)c2ccccc2oc1=O	15.4
FC(F)(F)c1cccc(NC(=S)N2CCN(c3cccc(C(F)(F)F)c3)CC2)c1	16.6
COc1ccc(C)cc1NC(=O)CN1CCN(CC(=O)Nc2ccccc2F)CC1	-48.7
Cl.c1ccc(SCCOCCN2CCOCC2)cc1	14.3
CC(C)CC(NS(=O)(=O)c1cccc(C(=O)O)c1)C(=O)O (stereo not shown)	44.6
Cc1ccc(C(=O)N2CCN(c3ccccn3)CC2)cc1Cl	-3.65
Cc1ccc(C(CNS(=O)(=O)c2ccc(C)cc2)N2CCN(C)CC2)cc1 (stereo not shown)	-62.8
Cc1ccc(S(=O)(=O)NCCC2(C(C)C)CCOC(C)(C)C2)cc1 (stereo not shown)	-17.9

Compound	hERG current change (%, negative = inhibition) at 10uM [%]
COCCn1c(SCc2ccc(OC)c(F)c2)nc2ccccc2c1=O	-2.82
COc1ccccc1CCC(=O)Nc1cc(S(=O)(=O)N2CCCCC2)ccc1N1CCN(C)CC1	-26.5
COCCOC(=O)C1=C(C)N=C2SCCC(=O)N2C1c1cccs1 (stereo not shown)	13.8
Cc1ccc(Cn2c(NS(=O)(=O)c3ccccc3)nc3ccccc32)cc1	21.3
COc1ccc(NS(=O)(=O)c2ccc(N3CCOCC3)c(NC(=O)c3ccc(OC)cc3)c2)cc1	-1.38
C/C(CCc1ccc2c(c1)OCO2)=N\NC(=S)NC(C)C	-59.4
Cc1ccc(S(=O)(=O)N2CCN(C(=O)CN3CCCC3)C2)cc1	-6.28
CC(C)c1ccc(CN(C)CC(O)c2ccccc2)cc1.O=C(O)C(=O)O (stereo not shown)	-18.9
CCn1nc(C(=O)NNC(=O)COc2ccccc2C)c2ccccc2c1=O	-16
O=C(c1ccco1)N(Cc1ccc(Cl)cc1)Cc1ccco1	-41.2
CCc1nc(Nc2ccccc2OC)c2oc3ccccc3c2n1.Cl	12.5
Cc1oc(-c2ccc(Cl)cc2)nc1CN1CCC(C(=O)N2CCN(Cc3ccccc3)CC2)CC1	-69.1
Cc1ccc2oc(C(=O)NCCC3CCCCO3)c(C)c2c1 (stereo not shown)	-11.5
Fc1ccccc1CSc1nnc(-c2cnccn2)n1Cc1ccco1	-11.2
Cc1cccc(C(=O)N2CCCC(c3nc(-c4ccc(C)o4)no3)C2)c1 (stereo not shown)	-27.7
O=C1COc2ccc(S(=O)(=O)CCC(=O)N3CCN(c4ccccc4)CC3)cc2N1	-13.1
O=C(CNC(=S)N(Cc1ccccc1)Cc1ccccc1F)NCCc1ccccc1	3.73
Cc1ccc2c(c1)N(CC(=O)N1CCOCC1)C(=O)CO2	4.9
CCn1cc(C(=O)N2CCN(c3cccc(Cl)c3)CC2)c2cc(OC)c(OC)cc2c1=O	-64.8
